Hit rate of the full screen: of about 52,000 compounds, about 1,700 (3.3%) were called active. The entries come from a sample that favours actives as a whole. Values without a mark were called inactive. Cut-off read from the data, not from the text of the source: active = survival mostly below about 52% (no sharp cut-off); inactive = mostly above about 56%.

In the assay the test system is Wild type. Put plainly: S. aureus survival, RN4220 and DeltatarO strains – OD600, teichoic acid synthesis inhibitors, primary screen (AID 463173). The following applies: S. aureus RN4220 wild type/DeltatarO growth, OD600, 18 h, active compounds read low, screened at 18.75 µg/mL (by protocol).
As for `CN(C)CC(O)C1CCOC(C)(C)C1` (stereo not drawn), the survival is 111%.

As to `COC(=O)c1cc2oc(C)cc2n1Cc1cccc(Cl)c1`, the survival is -2% (active).

As for `COc1ccccc1CN1CCNC(=O)C1=O`, the survival was 77%.

`Clc1ccc2[nH]c3nc4ccccc4nc3c2c1`: the survival is 104%.

For `COc1cccc(Cn2c(=O)cc(C)c3c(C)nn(C)c32)c1`, the survival was 85%.

As for `Cc1ccc(Cl)cc1N1CCN(C(=O)c2c(C)oc3ncnc(N4CCOCC4)c23)CC1`, the survival was 69%.

On to `CCN1C(=O)C(C2SC(=S)N(CC)C2=O)SC1=S` (stereo not drawn), for which the survival was 98%.

Consider `CC(=O)c1cc2c(cc1N/C(=N/S(=O)(=O)c1ccc(C)cc1)c1ccc(Cl)cc1)OCO2`, for which the survival was 10% (active).

On to `CCCc1cc(=O)[nH]c(Nc2ccc(O)cc2C)n1`, for which the survival is 110%.

Consider `CCOC(=O)c1cnc2c(ccc3ccccc32)c1Nc1cccc(Cl)c1`, for which the survival was 23%.

For the compound `Cn1c(=O)c2c(-c3ccccc3)n3c(c2n(C)c1=O)C(c1cccc([N+](=O)[O-])c1)Nc1ccccc1-3` (stereo not drawn), the survival was 31%.

Turning to `COc1ccc(-n2nc(-c3ccc(C)cc3)c3cnc4cc(F)c(F)cc4c32)cc1`, the survival is 85%.

On to `COC(=O)c1c(NC(=O)CCCOc2ccccc2)sc2c1CCC(C)C2` (stereo not drawn), for which the survival was 20%.

With `Cc1cc(C)c(S(=O)(=O)N2CCN(Cc3ccc4c(c3)OCO4)CC2)cc1C`, the survival is 9% (active).

Take `COC(=O)c1sc(-c2ccccc2)cc1NC(=O)c1cccc(F)c1`: the survival is 87%.

`Cc1ccc2scc(N3CCN(c4ccccc4)CC3)c(=O)c2c1`: the survival is 74%.

In the case of `Cc1ccc(NC(=O)c2nc(S(=O)(=O)Cc3cccc(C)c3)ncc2Cl)cc1`, the survival is -1% (active).

As for `CCOC(=O)c1cc(-c2ccccc2)n(-c2cccc(C(=O)Nc3ccc(OC)cc3)c2)c1C`, the survival was 77%.

In the case of `Cc1nc2nc(NCc3cccc(Br)c3)[nH]n2c(=O)c1Cc1ccccc1`, the survival was 68%.

In the case of `COc1ccc(O)c(-c2cn[nH]c2-c2cccs2)c1`, the survival is 105%.

`COc1cccc(-n2ccnc2SCC(=O)Nc2c(C)cc(C)cc2C)c1`: the survival is 113%.

With `CCc1cccc(NC(=O)CSc2ncc3c(n2)-c2ccccc2N(Cc2ccccc2C)S3(=O)=O)c1`, the survival was 0% (active).

In the case of `O=c1oc2ccccc2n1CCCOc1ccccc1Cl`, the survival was 0% (active).

On to `CCN(c1ccccc1C)S(=O)(=O)c1nnc(NC(=O)c2ccc(OC)c(OC)c2)s1`, for which the survival was 42%.

Regarding `O=C1CC(c2ccccc2)Cc2[nH]c(=O)c(C(=O)Nc3cccc(Cl)c3)cc21` (stereo not drawn), the survival was 0% (active).

For `COc1ccc(-c2nc3cc(C(C)C)ccc3o2)cc1NC(=O)COc1ccc(C)cc1C`, the survival was 59%.

With `CC(C)CCNc1ccc(-c2ccc(Cl)cc2)nn1`, the survival was 106%.

For `Cc1cccc2cc(C#N)c(SCC(=O)NCC3CCCO3)nc12` (stereo not drawn), the survival is 103%.

As to `COc1ccc(/C=C/C(=O)Nc2ccc(Cl)c(Cl)c2)cc1OC`, the survival was 5% (active).

`CCOc1ccc(-c2c(C)nn3c(C)c(C(=O)NCCc4ccccc4)cnc23)cc1OCC`: the survival is 53%.

In the case of `CCN(CC)S(=O)(=O)c1ccc2c(c1)N(CC(=O)Nc1cccc(C)c1C)C(=O)C1CCCN21` (stereo not drawn), the survival was -4% (active).

In the case of `Cc1ccc(NC(=O)CN2C(=O)C(c3ccc(F)cc3)=NC2(C)C)c(C)c1`, the survival was 85%.

For the compound `COc1cccc(C(=O)Nc2ccccc2-c2nnc(-c3ccc(C(C)(C)C)cc3)o2)c1`, the survival was 71%.

As for `O=C(Nc1cccc(NC(=O)C2CCCO2)c1)c1ccco1` (stereo not drawn), the survival was 102%.

Consider `COc1ccc(-c2nc3cc(C(C)C)ccc3o2)cc1NC(=O)c1ccc(C)c(Cl)c1`, for which the survival is 5% (active).

On to `Cc1ccccc1C(=O)Nc1sc2c(c1C(=O)N1CCCCC1)CCC(C(C)(C)C)C2` (stereo not drawn), for which the survival was 1% (active).

As for `COc1ccc2nc3oc(C(=O)NCc4ccccc4OC)cc3cc2c1`, the survival was 88%.

Consider `CCN(CC)c1ccc(NC(=O)c2cnc3c(-c4ccccc4)c(C)nn3c2C)c(C)c1`, for which the survival is 85%.

Regarding `Oc1c(C(c2ccccc2Cl)N2CCOCC2)sc2nc(-c3ccco3)nn12` (stereo not drawn), the survival was -2% (active).

Regarding `Cc1cc(OC(C)C(=O)Nc2c(C(=O)c3ccc(F)cc3)oc3ccccc23)ccc1Cl` (stereo not drawn), the survival was 68%.

`Clc1ccc(NCc2nc3ccccc3n2CCOc2ccccc2)cc1`: the survival is 74%.

On to `CN1CC2(C)CN(C(=O)c3ccccc3Cl)CC(C)(C1)C2`, for which the survival is 112%.

Turning to `O=c1cc(-c2ccc(F)cc2)nc(SCc2nc(-c3ccc(Cl)cc3)no2)[nH]1`, the survival is 88%.

Regarding `COc1ccc2c(c1)c1c(c(=O)n(CCc3ccccc3)c(=O)n1Cc1ccc(Cl)cc1)n2C`, the survival is 63%.

As for `Cc1sc(-n2cccc2)c(C(C)NC(=O)Nc2ccccc2Cl)c1C` (stereo not drawn), the survival is 77%.

On to `Cc1ccc(CN2C(=O)C(=O)c3cc(Br)cc(C)c32)cc1`, for which the survival is 40%.

With `CC(NC(=O)CN1C(=O)c2cccnc2Oc2ccc(Cl)cc21)c1ccccc1` (stereo not drawn), the survival was 74%.

In the case of `COc1ccc(-c2noc(CN(C(C)C)S(=O)(=O)c3ccc(Br)cc3)n2)cc1`, the survival was 81%.

As for `CCc1ccc(-c2nc3c(c(SCc4ccccc4)n2)Cc2c(CO)cnc(C)c2O3)cc1`, the survival was 89%.

For the compound `CN(CCCNC(=O)Cn1ncc2c([nH]c3ccccc32)c1=O)Cc1ccccc1`, the survival was 73%.

Turning to `COc1ccc(OCc2nc(-c3ccc(OC)c(OC)c3)no2)cc1`, the survival is 70%.

As for `CCOC(=O)CSc1nc2ccc(NC(=O)c3cccc(F)c3)cc2s1`, the survival is 87%.

In the case of `Cc1ccccc1OCC(=O)NCCN1CCCC1`, the survival is 113%.

For the compound `Cc1ccc(CCNC(=O)CCSCc2ccc(Cl)cc2)cc1`, the survival was 72%.

As for `Cc1cccc(-n2c(Cc3ccccc3)nnc2SCc2nc(-c3cccs3)no2)c1`, the survival is 63%.

In the case of `Cc1cccc(NC(=O)C(=O)NCCc2csc(-c3ccc(F)cc3)n2)c1C`, the survival is 75%.

Turning to `CCCCN(CC)C(=O)Cn1ncc2c3ccccc3n(CCC)c2c1=O`, the survival was 98%.

With `Cc1ccc(NC(=O)c2c(NC(=O)C(F)(F)F)sc3c2CCCCC3)cc1`, the survival is -3% (active).

With `CCOC(=O)c1cnc2c(CC)cccc2c1NCCO`, the survival is 116%.

On to `COc1ccc(N2CCN(c3ncnc4c3nnn4C)CC2)cc1`, for which the survival was -2% (active).

For `CCCC(C(=O)Nc1cc(C)c(Cl)cc1OC)N1Cc2ccccc2C1=O` (stereo not drawn), the survival was 71%.

`CCc1cnc2c(c1SCCC(C)C)c(=O)n(C)c(=O)n2C`: the survival is 79%.

For `Cc1nccn1S(=O)(=O)c1c(C(C)C)cc(C(C)C)cc1C(C)C`, the survival is 119%.

Turning to `Cc1ccc2c(c1)NC(=O)C(CC(=O)Nc1cc(Cl)ccc1C)O2` (stereo not drawn), the survival was 77%.

Turning to `Cc1ccc2nc(CSc3nnc(NC(=O)CC(C)C)s3)cc(=O)n2c1`, the survival was 60%.

In the case of `Cc1ccc2c(=O)c(C(=O)c3cccc(Cl)c3)cn(CC(=O)NC3CCCCC3)c2n1`, the survival is 126%.

For `O=S(=O)(c1ccc(F)cc1)N(CC(O)Cn1c2ccccc2c2ccccc21)c1ccccc1` (stereo not drawn), the survival is 63%.

For the compound `COc1ccccc1N1CCN(c2ncnc3c2cnn3-c2ccc(C)cc2)CC1`, the survival is 63%.

For `COC(=O)C(NC(=O)CCc1c(C)nc2cc(-c3cccc(F)c3)nn2c1C)C(C)C` (stereo not drawn), the survival was 80%.

Turning to `O=C(CN1C(=O)c2ccccc2Sc2ncccc21)Nc1cccc(C(F)(F)F)c1`, the survival was 85%.

For `Cc1cccc(OC(=O)c2cc(-c3ccc4c(c3)OCCO4)on2)c1`, the survival was -7% (active).

On to `C/C(=N\Nc1nc2sc3c(c2c2ncnn12)CC(C)(C)OC3)C(=O)O`, for which the survival was 102%.

Consider `C#CCn1c(COc2ccccc2C)nc2ccccc21`, for which the survival is 115%.

With `Cc1c(-c2cccc(NC(=O)Nc3ccc(Cl)cc3)c2)nc2ncccn12`, the survival is -4% (active).

Regarding `CCc1ccc(C2C(C(=O)Nc3ccccc3OC)=C(C)Nc3c(C(=O)Nc4ccc(C)cc4)cnn32)cc1` (stereo not drawn), the survival is 74%.

In the case of `CSc1nc2sc3c(c2c(=O)n1-c1ccccc1C)CCCC3`, the survival is 99%.

Take `O=C1C2c3ccccc3CCN2C(=O)CN1CCc1ccccc1` (stereo not drawn): the survival was 121%.

Take `Cc1cc(C)c(NS(=O)(=O)c2ccc3c(c2)CC(C)N3C(=O)C2CCC2)c(C)c1` (stereo not drawn): the survival was 64%.

As for `COc1cccc(NC(=O)CCc2nnc3n(Cc4ccccc4Cl)c(=O)c4ccccc4n23)c1`, the survival is 84%.

As for `CCc1ccc(NC(=O)c2ccc(CN3CC(=O)N4CCCCC4C3=O)cc2)cc1` (stereo not drawn), the survival is 87%.

Take `CCn1c(SCC(=O)OC2CCCCC2)nnc1-c1ccc(OC)cc1`: the survival is 113%.

As for `COc1ccc2c(c1)c1c(c(=O)n(-c3ccccc3C)c(=O)n1C)n2C`, the survival was 81%.

In the case of `COc1cc(Cn2c(=O)sc3ccccc32)ccc1OC(C)C`, the survival is 41%.

Regarding `Cc1ccc(CNC(=O)CN2CCN(Cc3ccc(F)cc3Cl)C2=O)cc1`, the survival is 81%.

On to `CCOC(=O)N1CCC(NC(=O)c2cnn(-c3cccc(Cl)c3C)c2C2CCN(C(=O)OC(C)(C)C)CC2)CC1`, for which the survival is -3% (active).

`COc1ccccc1N1CCN(c2nc3ccc(C)cc3nc2-n2nc(C)cc2C)CC1`: the survival was 0% (active).

For `Cc1ccc(Cl)cc1N1CCN(C(=O)c2cn(CC(C)C)c(=O)c3c2c2ccccc2n3C)CC1`, the survival is 87%.

As to `CC(=O)Nc1ccc(NC(=O)CSc2nc3ccccc3nc2N2CCCCC2)cc1`, the survival was 90%.

For the compound `CCC(=O)N1CCc2cc(S(=O)(=O)NC(Cc3ccccc3)C(=O)NCc3ccc(F)cc3)ccc21` (stereo not drawn), the survival is 83%.

On to `CCCSc1ncc(Cl)c(C(=O)Nc2ccc(S(=O)(=O)N(C)c3ccccc3)cc2)n1`, for which the survival was 84%.

Turning to `Cc1cccc(-n2ccnc2SCC(=O)Nc2ccc(F)cc2F)c1C`, the survival was 71%.

As for `CCOc1ccc(-n2c(=O)c3c(C)c(C(=O)N(C)C)sc3n(Cc3cc(C)ccc3C)c2=O)cc1`, the survival is -3% (active).

Take `CCOC(=O)CSc1ncnc2c1c(-c1ccccc1)cn2-c1ccc(OC)cc1`: the survival was 75%.

With `Cc1cc(C)cc(Nc2ncnc3sc4c(c23)CCCC4)c1`, the survival is -3% (active).

Consider `CCc1ccc(-n2c(=O)c3c(C)c(C(=O)N(C)C)sc3n(CC(=O)Nc3cc(Cl)ccc3C)c2=O)cc1`, for which the survival was 129%.

For the compound `COc1ccccc1CC(=O)Nc1ccc2nc(N3CCC(C)CC3)cc(C)c2c1`, the survival is 71%.

For the compound `Cc1ccc(C(=O)Nc2nnc(SCc3cc(=O)c4c(C)ccc(C)c4[nH]3)s2)cc1`, the survival is 93%.

Turning to `Cc1ccc(NS(=O)(=O)c2cc3[nH]c(=O)c(=O)[nH]c3cc2C)cc1N(C)C`, the survival is 81%.
